The whole screen tested about 1,200 compounds, of which about 210 (18%) were called active. Cut-off read from the data, not from the text of the source: active = inhibition above about 30%; inactive = the rest. Not all results are given here.

A short description of the assay: HTRF signal interference by compounds, confirmation, artefact control for SUMOylation inhibitor project, biochemical, uHTS (AID 2069). Particulars: HTRF interference counterscreen, fluorescence, at 35 µM, stronger effect = higher value. Background: TR-FRET usually uses a lanthanide donor and a delayed reading to cut background.
Regarding `O=C1C=C(NCc2ccccc2)c2ccccc2C1=O`, the inhibition was -1.95% (inactive). For `COc1ccc(N2C(=O)[C@@H]3[C@H](C2=O)[C@H]2c4ccccc4C=CN2[C@@H]3C(C)=O)cc1` the value was 9.4% (inactive). For `NC(=O)CC(NC(=O)Cc1ccc(Br)cc1)c1ccc(NCCOc2ccccc2)c([N+](=O)[O-])c1` (stereo unspecified), the inhibition was 7.3% (inactive). To `COCCNC(=O)Nc1ccc2nc(-c3ccco3)c(-c3ccco3)nc2c1` belongs 52.4% (active); to `O=C(CCCN1C(=O)/C(=C/c2ccco2)SC1=S)Nc1ccccc1C(=O)O`, 1.8% (inactive).

For the compound `c1coc(-c2nnc(-c3ccco3)nn2)c1`, the inhibition was 7.95% (inactive). In the case of `Cc1ccc(-c2nc3ccccc3o2)cc1NC(=O)c1ccc2c(c1)OCO2`, the inhibition is 16.6% (inactive).

On to `Cc1ccc(S(=O)(=O)C(C#N)c2nc3ccccc3nc2N2CCCC2)cc1C` (stereo unspecified), for which the inhibition is -3.55% (inactive). For `COc1ccc(NC(=S)Nc2ccc3nsnc3c2)cc1` the value was 15.8% (inactive). In the case of `CN(C)c1cccc(C(=O)OCc2cc(=O)oc3cc(O)ccc23)c1`, the inhibition was 3.4% (inactive). For `CC(=O)c1ccc(NC(=O)Nc2cccnc2)cc1` the value was 41.8% (active); for `Cc1cc(C)c(S(=O)(=O)NCC23C=CC(O2)C2C(=O)N(c4ccccc4)C(=O)C23)c(C)c1` (stereo unspecified), -17.5% (inactive). For `Cc1ccc(-n2nc3ccc(N)cc3n2)c(C)c1` the value was 59.3% (active). On to `COc1cc(/C=C(\C#N)C(=O)Nc2cccc(C(=O)O)c2)ccc1OCc1ccc(Cl)cc1`, for which the inhibition is 19.7% (inactive).

Regarding `COCCn1c(N)c(C#N)c2nc3ccccc3nc21`, the inhibition was 43.9% (active).

Take `NC(=O)C1CCN(C2=C(NS(=O)(=O)c3ccc(Cl)cc3)C(=O)c3ccccc3C2=O)CC1`: the inhibition was -20.8% (inactive).

In the case of `CN(C)C=Nc1ccc2nc3c(cc2c1)[nH]c1ccccc13`, the inhibition was 53.9% (active). For `O=[N+]([O-])c1c(NCCO)cc(N2CCC3(CC2)OCCO3)c2nonc12` the value was -10.3% (inactive). Consider `CCOC(=O)N1CCN(C(=O)c2cccn3c(=O)c4cc(Br)ccc4nc23)CC1`, for which the inhibition is 49.9% (active). To `CCc1ccc(S(=O)(=O)/N=C2\C=CC(=O)c3ccccc32)cc1` belongs 7.75% (inactive). For `CC1=NN(c2ccccc2)C(=O)C1`, the inhibition is 7.95% (inactive). To `Cc1cccc(NC(=O)CC2Nc3cccc4cccc(c34)NC2=O)c1` (stereo unspecified) belongs -17.8% (inactive). Turning to `NC(=S)n1[nH]c(-c2ccc([N+](=O)[O-])cc2)c(N=Nc2cccc(Cl)c2)c1=O`, the inhibition is 10.7% (inactive).

Consider `CCCCOc1ccc(/C=C/C(=O)Nc2ccc(C(N)=O)cc2)cc1`, for which the inhibition was 10.9% (inactive). For `N=C1/C(=C/c2cccn2Cc2ccc(Cl)cc2)C(=O)N=C2SC=CN12` the value was 18.8% (inactive). To `COc1cccc(NS(=O)(=O)c2ccc3c(c2)C2C=CCC2C(c2ccc(C(=O)O)cc2)N3)c1` (stereo unspecified) belongs 8.05% (inactive); to `O=C1C2C3C=CC(C4CC34)C2C(=O)N1CCc1ccccc1` (stereo unspecified), 8.65% (inactive); to `Cc1c(C(=O)Nc2ccc(F)cc2)cn2c(nc3ccccc32)c1C#N`, 19.4% (inactive). Regarding `O=[N+]([O-])c1ccc(C=Nc2cccc3ccccc23)s1`, the inhibition was 5.6% (inactive). For `O=C(NNC(=O)c1sc2ccccc2c1Cl)Nc1ccc(Cl)cc1` the value was -5% (inactive). As for `CC1=C(C(=O)Nc2ccccc2)C(c2ccc(C)cc2)N=C(Nc2nc3ccccc3o2)N1` (stereo unspecified), the inhibition is 10.2% (inactive). To `CC(=O)Oc1ccc2cc(-c3nc4ccccc4n3C)c(=O)oc2c1` belongs 38.6% (active). As for `Cc1cccc(C)c1OCC(=O)N=Nc1c(O)[nH]c2ccc(Br)cc12`, the inhibition was -1.15% (inactive). Consider `CCCCCn1c(N)c(C#N)c2nc3ccccc3nc21`, for which the inhibition was 16.7% (inactive). For `COc1ccc(C2C3=C(CCCC3=O)Nc3c(-c4ccccc4)c(C)nn32)cc1` (stereo unspecified) the value was 46.6% (active). To `O=C(O)CN1C(=O)/C(=C\c2cc([N+](=O)[O-])ccc2OCc2ccccc2Cl)SC1=S` belongs 8.45% (inactive); to `O=C(Nc1nnc(-c2ccccc2SCc2ccccc2)s1)Nc1ccccc1F`, 6.45% (inactive). Regarding `COc1ccc(C(=O)Nc2nc3c(s2)Cc2cc(OC)ccc2-3)cc1`, the inhibition was 5.45% (inactive). `Cc1ccc(N2CCN(Cc3ccccc3)CC2=O)c(C)c1`: the inhibition was -6.45% (inactive).

In the case of `C/C(CCc1ccco1)=N\NC(=O)CNc1cccc2ccccc12`, the inhibition is 22.1% (inactive). Take `CC1=NN(c2ccccc2)C(=O)/C1=C/c1ccc(Cl)cc1`: the inhibition is -10.2% (inactive). As for `COc1cc2c(C#N)c(N3CCCC3)nc(N)c2c(N)n1`, the inhibition was 27.4% (inactive).

As to `O=C(NCCc1ccccc1)c1ccc2nc(-c3ccco3)c(-c3ccco3)nc2c1`, the inhibition is 12.2% (inactive).

As for `CCc1ccc(NC(=O)C(CC)Sc2nc3cc4c(cc3c(=O)n2Cc2ccco2)OCO4)cc1` (stereo unspecified), the inhibition is 6.65% (inactive). For `O=C(CSc1ccc(Br)c2cccc(Cl)c12)Nc1ccc(S(=O)(=O)Nc2nccs2)cc1` the value was -50.4% (inactive); for `CC(C)c1ccc(NC(=S)Nc2cccc3ccccc23)cc1`, -7.9% (inactive).

The term inhibition denotes the change of the read-out against control, counted positive when it falls.

These data come from PubChem BioAssay AID2069 (Sanford-Burnham Center for Chemical Genomics, 2009).
